Whole data set: some 16,000 sequences, median “rpm ratio (pull-down/input)” near 0.94, cut for the highest 2% near 1.7. The entries come from a sample that favours the highest values as a whole.
Each sequence was assayed against T1, MBP-FoxP1dN (Mus musculus, UniProt P58462 326-579) (assay: PD-seq (MBP pull-down with sequencing); 20 mM Tris-HCl pH 7.5, 100 mM NaCl, 1.5 mM MgCl2, 0.4 uM protein, 0.1 uM dsDNA library, 30 min, room temperature, amylose pull-down; high values mean tight binding). Details: protein: recombinant; tags: His6-MBP; chain copies: 2; dsDNA, one strand shown.
T1 sequence: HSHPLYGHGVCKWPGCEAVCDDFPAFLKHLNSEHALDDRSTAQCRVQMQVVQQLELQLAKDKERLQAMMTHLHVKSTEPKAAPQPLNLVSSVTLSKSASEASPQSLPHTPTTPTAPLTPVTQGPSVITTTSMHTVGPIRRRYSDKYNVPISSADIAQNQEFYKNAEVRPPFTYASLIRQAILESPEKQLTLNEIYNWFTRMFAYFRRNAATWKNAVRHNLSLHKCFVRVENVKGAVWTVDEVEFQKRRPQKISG
Procedure, shortened: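 Binding is the reads-per-million enrichment of pull-down relative to input, pooled across replicates. For this, 0.4 µM His6-MBP-tagged mouse FoxP3 or FoxP1 fragment lacking the N-terminus, made in E. coli, was incubated with 0.1 µM Klenow-filled double-stranded degenerate DNA library for 30 min at room temperature in Tris pH 7.5 buffer with NaCl and MgCl2. Complexes bound to amylose resin were washed three times before proteinase K released the DNA for PCR barcoding and Illumina sequencing.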

| Sequence | binding signal |
| --- | --- |
| GATGATTGTTCTCCCAGCTGATGAATTTACCAAATCGAGTAAACAAATTTTCCTAATCTTTCTGTTCAAGCGCCATCTAC | 1.65 RPM ratio (pull-down/input) |
| GATGATTGTTCTCCCAGCTGATGAATTGTTTGTTTCGAGTAAACAAATTTTCCTAATCTTTCTGTTCAAGCGCCATCTAC | 2.72 RPM ratio (pull-down/input) |
| GATGATTGTTCTCCCAGCTGATGAATTGCCTATGTCGAGTAAACAAATTTTCCTAATCTTTCTGTTCAAGCGCCATCTAC | 0.918 RPM ratio (pull-down/input) |
| GATGATTGTTCTCCCAGCTGATGAATTATGTTTTTCGAGTAAACAAATTTTCCTAATCTTTCTGTTCAAGCGCCATCTAC | 2.19 RPM ratio (pull-down/input) |
| GATGATTGTTCTCCCAGCTGATGAATTATTGGCTTCGAGTAAACAAATTTTCCTAATCTTTCTGTTCAAGCGCCATCTAC | 1.1 RPM ratio (pull-down/input) |
| GATGATTGTTCTCCCAGCTGATGAATTGTGCTGCTCGAGTAAACAAATTTTCCTAATCTTTCTGTTCAAGCGCCATCTAC | 0.988 RPM ratio (pull-down/input) |
| GATGATTGTTCTCCCAGCTGATGAATTAATAATATCGAGTAAACAAATTTTCCTAATCTTTCTGTTCAAGCGCCATCTAC | 1.51 RPM ratio (pull-down/input) |
| GATGATTGTTCTCCCAGCTGATGAATTAGTGTAATCGAGTAAACAAATTTTCCTAATCTTTCTGTTCAAGCGCCATCTAC | 1.54 RPM ratio (pull-down/input) |
| GATGATTGTTCTCCCAGCTGATGAATTGCGGCTATCGAGTAAACAAATTTTCCTAATCTTTCTGTTCAAGCGCCATCTAC | 1.02 RPM ratio (pull-down/input) |
| GATGATTGTTCTCCCAGCTGATGAATTGATCTGATCGAGTAAACAAATTTTCCTAATCTTTCTGTTCAAGCGCCATCTAC | 0.968 RPM ratio (pull-down/input) |
| GATGATTGTTCTCCCAGCTGATGAATTCGTCAGTTCGAGTAAACAAATTTTCCTAATCTTTCTGTTCAAGCGCCATCTAC | 0.905 RPM ratio (pull-down/input) |
| GATGATTGTTCTCCCAGCTGATGAATTCTGAACATCGAGTAAACAAATTTTCCTAATCTTTCTGTTCAAGCGCCATCTAC | 0.898 RPM ratio (pull-down/input) |
| GATGATTGTTCTCCCAGCTGATGAATTATCTAGATCGAGTAAACAAATTTTCCTAATCTTTCTGTTCAAGCGCCATCTAC | 0.863 RPM ratio (pull-down/input) |
| GATGATTGTTCTCCCAGCTGATGAATTGTAGTGCTCGAGTAAACAAATTTTCCTAATCTTTCTGTTCAAGCGCCATCTAC | 1.04 RPM ratio (pull-down/input) |
| GATGATTGTTCTCCCAGCTGATGAATTGATCTTATCGAGTAAACAAATTTTCCTAATCTTTCTGTTCAAGCGCCATCTAC | 1.08 RPM ratio (pull-down/input) |
| GATGATTGTTCTCCCAGCTGATGAATTTATGACCTCGAGTAAACAAATTTTCCTAATCTTTCTGTTCAAGCGCCATCTAC | 0.986 RPM ratio (pull-down/input) |

| Sequence | binding signal |
| --- | --- |
| GATGATTGTTCTCCCAGCTGATGAATTAAGGTGCTCGAGTAAACAAATTTTCCTAATCTTTCTGTTCAAGCGCCATCTAC | 0.849 RPM ratio (pull-down/input) |
| GATGATTGTTCTCCCAGCTGATGAATTTTATTGGTCGAGTAAACAAATTTTCCTAATCTTTCTGTTCAAGCGCCATCTAC | 1.74 RPM ratio (pull-down/input) |
| GATGATTGTTCTCCCAGCTGATGAATTCGGCCTATCGAGTAAACAAATTTTCCTAATCTTTCTGTTCAAGCGCCATCTAC | 0.817 RPM ratio (pull-down/input) |
| GATGATTGTTCTCCCAGCTGATGAATTTATTATGTCGAGTAAACAAATTTTCCTAATCTTTCTGTTCAAGCGCCATCTAC | 1.4 RPM ratio (pull-down/input) |
| GATGATTGTTCTCCCAGCTGATGAATTATTGCAATCGAGTAAACAAATTTTCCTAATCTTTCTGTTCAAGCGCCATCTAC | 1.49 RPM ratio (pull-down/input) |
| GATGATTGTTCTCCCAGCTGATGAATTCTTCGTGTCGAGTAAACAAATTTTCCTAATCTTTCTGTTCAAGCGCCATCTAC | 0.867 RPM ratio (pull-down/input) |
| GATGATTGTTCTCCCAGCTGATGAATTATATCAATCGAGTAAACAAATTTTCCTAATCTTTCTGTTCAAGCGCCATCTAC | 1.16 RPM ratio (pull-down/input) |
| GATGATTGTTCTCCCAGCTGATGAATTCACCGCCTCGAGTAAACAAATTTTCCTAATCTTTCTGTTCAAGCGCCATCTAC | 0.899 RPM ratio (pull-down/input) |
| GATGATTGTTCTCCCAGCTGATGAATTACGTAGTTCGAGTAAACAAATTTTCCTAATCTTTCTGTTCAAGCGCCATCTAC | 1.02 RPM ratio (pull-down/input) |
| GATGATTGTTCTCCCAGCTGATGAATTGCAGATGTCGAGTAAACAAATTTTCCTAATCTTTCTGTTCAAGCGCCATCTAC | 1.27 RPM ratio (pull-down/input) |
| GATGATTGTTCTCCCAGCTGATGAATTCTCCGGGTCGAGTAAACAAATTTTCCTAATCTTTCTGTTCAAGCGCCATCTAC | 0.759 RPM ratio (pull-down/input) |
| GATGATTGTTCTCCCAGCTGATGAATTGTTTTCATCGAGTAAACAAATTTTCCTAATCTTTCTGTTCAAGCGCCATCTAC | 1.96 RPM ratio (pull-down/input) |
| GATGATTGTTCTCCCAGCTGATGAATTCCCGTTTTCGAGTAAACAAATTTTCCTAATCTTTCTGTTCAAGCGCCATCTAC | 0.97 RPM ratio (pull-down/input) |
| GATGATTGTTCTCCCAGCTGATGAATTGATGACGTCGAGTAAACAAATTTTCCTAATCTTTCTGTTCAAGCGCCATCTAC | 1.06 RPM ratio (pull-down/input) |
| GATGATTGTTCTCCCAGCTGATGAATTTCTTGTTTCGAGTAAACAAATTTTCCTAATCTTTCTGTTCAAGCGCCATCTAC | 1.14 RPM ratio (pull-down/input) |

Reference: paper PMC12820563, “FoxP3 forms a head-to-head dimer in vivo and stabilizes its multimerization on adjacent microsatellites”
